Data from PubChem BioAssay (NCI).
The panel holds about 79,000 compounds, 15% with a hit somewhere; the sample as a whole holds those more often. Active and inactive are the calls of the source. Cut-off read from the data, not from the text of the source: active = growth inhibition above about 70%; inactive = the rest.

Legend:
[1] = NCI Yeast Anticancer Drug Screen. Data for the rad52 strain (AID 147);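 note: 0% = growth of vehicle-treated control cultures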; conditions: S. cerevisiae rad52 mutant growth inhibition, active compounds read high
Procedure, shortened: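 DNA repair-defective yeast; compound exposure; growth scored against vehicle controls.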

[2] = NCI Yeast Anticancer Drug Screen. Data for the wt1 strain (AID 149);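 note: 0% = growth of vehicle-treated wt1 cultures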; conditions: S. cerevisiae wt1 strain (SPY 50644) growth inhibition, active compounds read high
Procedure, shortened: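 wt1 yeast, compound-treated; % growth inhibition vs vehicle control.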

[3] = NCI Yeast Anticancer Drug Screen. Data for the rad50EPP+ strain (AID 151);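 note: 0% = growth of vehicle-treated control cultures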; conditions: S. cerevisiae rad50 mutant strain, active compounds read high
Procedure, shortened: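 rad50EPP+ yeast treated with test compounds. Readout: growth vs vehicle control.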

[4] = NCI Yeast Anticancer Drug Screen. Data for the mgt1 strain (AID 153); conditions: S. cerevisiae mgt1 mutant growth inhibition, active compounds read high
Procedure, shortened: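 Growth inhibition relative to vehicle controls was scored for the mgt1 yeast strain after compound exposure.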

[5] = NCI Yeast Anticancer Drug Screen. Data for the rad50 strain (AID 155);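 note: 0% = growth of vehicle-only cultures of the same strain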; conditions: S. cerevisiae rad50 strain growth inhibition, active compounds read high
Procedure, shortened: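 Genetically altered yeast (DNA repair pathway); compound treatment; growth inhibition vs vehicle ctrl.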

[6] = NCI Yeast Anticancer Drug Screen. Data for the mec2-1 strain (AID 157); conditions: S. cerevisiae mec2-1 strain, active compounds read high
Procedure, shortened: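 Growth inhibition is read against vehicle-treated controls after compound exposure of the mec2-1 yeast strain, which is defective in DNA damage repair or cell cycle control.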

[7] = NCI Yeast Anticancer Drug Screen. Data for the rad14 strain (AID 159);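 note: 0% = growth of vehicle-treated control cultures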; conditions: S. cerevisiae rad14 strain growth inhibition, active compounds read high
Procedure, shortened: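 Test compounds were applied to a repair-deficient yeast strain. Its growth was then compared with that of cultures given vehicle alone, and inhibition was expressed relative to those controls.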

[8] = NCI Yeast Anticancer Drug Screen. Data for the sgs1 mgt1 strain (AID 161);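 note: 0% = growth of cultures given vehicle only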; conditions: S. cerevisiae sgs1 mgt1 strain, active compounds read high
Procedure, shortened: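 Growth of a repair-deficient yeast mutant was monitored after compound treatment and expressed as inhibition relative to vehicle-treated cultures.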

[9] = NCI Yeast Anticancer Drug Screen. Data for the CLN2oe strain (AID 163);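 note: 0% = growth of vehicle-only control cultures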; conditions: S. cerevisiae CLN2oe strain, active compounds read high
Procedure, shortened: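 Compound-treated yeast; growth vs vehicle ctrl = % inhibition. Genetically altered strain (cell-cycle control).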

[10] = NCI Yeast Anticancer Drug Screen. Data for the cln2 rad14 strain (AID 165);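 note: 0% = growth equal to vehicle treated cultures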; conditions: S. cerevisiae cln2 rad14 strain, active compounds read high
Procedure, shortened: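 Growth inhibition, relative to vehicle-treated controls, is the read-out. The test organism is a yeast strain with defined genetic alterations, cln2 rad14.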

[11] = NCI Yeast Anticancer Drug Screen. Data for the bub3 strain (AID 167); conditions: S. cerevisiae bub3 mutant strain, active compounds read high
Procedure, shortened: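 Yeast carrying a defined mutation is treated with each compound, and growth is compared with that of vehicle-exposed cells to give inhibition.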

[12] = NCI Yeast Anticancer Drug Screen. Data for the wt2 strain (AID 169);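 note: 0% = growth of vehicle-treated yeast cultures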; conditions: S. cerevisiae wt2 strain growth inhibition, active compounds read high
Procedure, shortened: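 Compound exposure of yeast; growth compared with vehicle controls; inhibition reported.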

[13] = NCI Yeast Anticancer Drug Screen. Data for the mlh1 strain (AID 171);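 note: 0% = growth of vehicle-treated control cultures of the same strain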; conditions: S. cerevisiae mlh1 strain growth inhibition, active compounds read high
Procedure, shortened: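 Compounds are applied to a genetically altered yeast strain, and its growth is compared with that of vehicle-treated cultures to give percent inhibition.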

[14] = NCI Yeast Anticancer Drug Screen. Data for the sgs1 strain (AID 173);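 note: 0% = growth of vehicle-only control cultures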; conditions: S. cerevisiae sgs1 mutant, active compounds read high
Procedure, shortened: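 Compounds applied to genetically altered yeast; growth compared with vehicle-treated cultures to give % inhibition.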

[15] = NCI Yeast Anticancer Drug Screen. Data for the mlh1 rad18 strain (AID 175); conditions: S. cerevisiae mlh1 rad18 strain growth inhibition, active compounds read high
Procedure, shortened: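 Cells of a genetically altered yeast strain, deficient in DNA damage repair, were treated with compound. Their growth was then compared with that of vehicle-treated cultures to give inhibition.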

[16] = NCI Yeast Anticancer Drug Screen. Data for the rad18 strain (AID 177); conditions: S. cerevisiae rad18 mutant growth inhibition, active compounds read high
Procedure, shortened: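 Compounds are applied to a repair-deficient yeast strain, and growth is compared with that of vehicle-treated cultures to give percent inhibition.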

[17] = at 5.0 µM (retest, dose inferred, filed as 0.5)
[18] = at 50.0 µM (retest, dose inferred, filed as 5.0)

Measured: growth inhibition

C/C(=N\NC(=S)SCc1ccccc1)c1ccccn1
active: [1]; at 33.0 µM 93% | [1]; at 100.0 µM 91% | [2]; at 33.0 µM 95% | [2]; at 100.0 µM 94% | [3]; at 11.0 µM 78% | [3]; at 33.0 µM 95% | [3]; at 100.0 µM 92% | [4]; at 11.0 µM 83% | [4]; at 33.0 µM 96% | [4]; at 100.0 µM 92% | [5]; at 33.0 µM 95% | [5]; at 50.0 µM 88% | [5]; at 100.0 µM 92% | [6]; at 11.0 µM 92% | [6]; at 33.0 µM 96% | [6]; [18] 96% | [6]; at 50.0 µM 90.2% | [6]; at 100.0 µM 92% | [7]; at 33.0 µM 94% | [7]; at 100.0 µM 92% | [8]; [18] 95% | [8]; at 50.0 µM 86.2% | [9]; at 33.0 µM 96% | [9]; at 100.0 µM 89% | [10]; [18] 95% | [10]; at 50.0 µM 86.1% | [11]; at 11.0 µM 82% | [11]; at 33.0 µM 95% | [11]; [18] 95% | [11]; at 50.0 µM 87% | [11]; at 100.0 µM 91% | [12]; at 11.0 µM 72% | [12]; at 33.0 µM 95% | [12]; at 100.0 µM 92% | [13]; at 11.0 µM 83% | [13]; at 33.0 µM 96% | [13]; at 100.0 µM 92% | [14]; at 11.0 µM 78% | [14]; at 33.0 µM 97% | [14]; at 100.0 µM 94% | [15]; [18] 95% | [15]; at 50.0 µM 87.5% | [16]; at 11.0 µM 80% | [16]; at 33.0 µM 96% | [16]; at 100.0 µM 91%
inactive: [1]; at 1.2 µM 15% | [1]; at 3.7 µM 13% | [1]; at 11.0 µM 60% | [2]; at 1.2 µM -13% | [2]; at 3.7 µM -15% | [2]; at 11.0 µM 58% | [3]; at 1.2 µM 40% | [3]; at 3.7 µM 47% | [4]; at 1.2 µM 13% | [4]; at 3.7 µM 24% | [5]; at 1.2 µM 17% | [5]; at 3.7 µM 22% | [5]; [17] 8% | [5]; at 11.0 µM 69% | [5]; [18] 0% | [6]; at 1.2 µM 38% | [6]; at 3.7 µM 51% | [6]; [17] -5% | [7]; at 1.2 µM -10% | [7]; at 3.7 µM -4% | [7]; at 11.0 µM 31% | [8]; [17] -1% | [9]; at 1.2 µM 2% | [9]; at 3.7 µM 2% | [9]; at 11.0 µM 60% | [10]; [17] 3% | [11]; at 1.2 µM 3% | [11]; at 3.7 µM 20% | [11]; [17] 30% | [12]; at 1.2 µM -36% | [12]; at 3.7 µM -25% | [13]; at 1.2 µM 13% | [13]; at 3.7 µM 24% | [14]; at 1.2 µM 37% | [14]; at 3.7 µM 46% | [15]; [17] -12% | [16]; at 1.2 µM 39% | [16]; at 3.7 µM 53%
